The results in this text go back to PubChem BioAssay (NCATS).

Results filed as inconclusive are left out. Where a call stands in place of a potency, no number is given. Active and inactive are the calls of the source. Calls come from the whole dose curve; as a rule, active = well fitted inhibition curve with a large enough effect; inconclusive = small, poorly fitted or top-dose-only effect; inactive = flat fitted curve, though single readings scatter.
Potency is the fitted concentration of half-maximal effect.

This test deals with Zika virus NS2B-NS3 protease. Description: Primary screen GU AMC qHTS for Zika virus inhibitors (AID 1347154). Note: nearly all actives have a fitted effect of over 70% in size. To be noted: Zika NS2B-NS3 unlinked protease, AMC fluorogenic substrate; series mostly up to 54.1 µM. The method, boiled down:
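Fluorogenic AMC-substrate cleavage by noncovalent NS2B-NS3 protease complex (25 nM, pH 8.0 Tris buffer with Tween 20) followed for 15 minutes at room temperature (~20% conversion). Percent inhibition from ex340/em450 signal change, fitted by 4-parameter Hill equation.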
A general note: In qHTS, concentration-response curves come from the screen itself.
As for `c1ccc2c(c1)sc1ccccc12`, the Potency result is “inactive”.

As to `NC(=O)c1cc([N+](=O)[O-])cc([N+](=O)[O-])c1`, the Potency entry was “inactive”.

In the case of `COC(=O)[C@@H](N)CCCN/C(N)=N/[N+](=O)[O-]`, the Potency entry was “inactive”.

With `NC1=NC(=O)C(c2ccccc2)O1` (centres undefined), the Potency entry is “inactive”.

For `COc1c2c(cc3c1OCO3)CCN(C)C2`, the Potency entry was “inactive”.

In the case of `CCC(C)C(C)(COC(N)=O)COC(N)=O` (centres undefined), the Potency entry was “inactive”.

As to `O=[N+]([O-])O[C@H]1CO[C@H]2[C@@H]1OC[C@H]2O[N+](=O)[O-]`, the Potency result is “inactive”.

For the compound `COc1cc(CC(C)N)cc(OC)c1OC` (centres undefined), the Potency entry is “inactive”.

In the case of `COP(=S)(OC)Oc1ccc(SC)c(C)c1`, the Potency entry is “inactive”.

Consider `Nc1ccc([As](=O)(O)O)cc1`, for which the Potency result was “inactive”.

On to `CCN[C@H](C)Cc1cccc(C(F)(F)F)c1`, for which the Potency result is “inactive”.

For the compound `COC1CC(=C(c2cccs2)c2cccs2)C[N+](C)(C)C1` (centres undefined), the Potency entry is “inactive”.

`CC(Cc1ccccc1)NCCn1cnc2c1c(=O)n(C)c(=O)n2C` (centres undefined): the Potency entry is “inactive”.

`O=C(O)c1ccc(=O)[nH]c1`: the Potency entry was “inactive”.

Regarding `CCN(CC)CCc1c[nH]c2ccccc12`, the Potency result is “inactive”.

Turning to `Clc1ccccc1N1CCNCC1`, the Potency result is “inactive”.

With `C=CCN1C[C@H](C)N([C@H](c2ccc(C(=O)N(CC)CC)cc2)c2cccc(OC)c2)C[C@H]1C`, the Potency result is “inactive”.

With `CC(C)(C)NCC(O)c1cc(Cl)c(N)c(C(F)(F)F)c1` (centres undefined), the Potency entry was “inactive”.

With `CCN[C@@H](C)Cc1cccc(C(F)(F)F)c1`, the Potency result is “inactive”.

Turning to `c1ccc(N2CCNCC2)cc1`, the Potency result is “inactive”.

Regarding `COP(=S)(OC)Oc1ccc(S(=O)(=O)N(C)C)cc1`, the Potency entry is “inactive”.

`Clc1cccc(SC2CCNCC2)n1`: the Potency result was “inactive”.

With `[N-]=[N+]=CC(=O)OC[C@H](N)C(=O)O`, the Potency result was “inactive”.

With `COc1cccc(C(=O)CCN[C@@H](C)[C@H](O)c2ccccc2)c1`, the Potency entry was “inactive”.

Regarding `CC(C)c1c(CN(C)C(C)Cc2ccccc2)n(C)n(-c2ccccc2)c1=O` (centres undefined), the Potency entry was “inactive”.

With `CC(Cc1ccccc1)N(C)Cc1ccco1` (centres undefined), the Potency entry is “inactive”.

On to `CCN[C@@H](C)Cc1ccccc1`, for which the Potency result is “inactive”.

`CC(C)(N)Cc1ccccc1Cl`: the Potency result was “inactive”.

As for `COP(=S)(OC)SCN1C(=O)c2ccccc2C1=O`, the Potency entry was “inactive”.

Consider `C[C@@H](N)[C@@H](O)c1ccccc1`, for which the Potency entry was “inactive”.

In the case of `CN1C(=O)NC(=O)C(C)(C2=CCCCC2)C1=O` (centres undefined), the Potency result is “inactive”.

In the case of `C[C@@H]1CC2=CC(=O)CC[C@@H]2[C@H]2CC[C@@]3(C)[C@@H](CC[C@]3(C)O)[C@@H]21`, the Potency result is “inactive”.

For the compound `C[C@]12CCC(=O)C=C1CC[C@@H]1[C@@H]2CC[C@]2(C)C(=O)CC[C@@H]12`, the Potency entry was “inactive”.

As to `NNc1ccccc1`, the Potency entry is “inactive”.

For the compound `CCCCC/C=C\C/C=C\C/C=C\C/C=C\CCCC(=O)NCC(=O)O`, the Potency is 25.6 µM (active).

Turning to `CC(C)(C)c1ccc(O)cc1`, the Potency entry is “inactive”.

As for `NC(=O)CS(=O)C(c1ccccc1)c1ccccc1` (centres undefined), the Potency result was “inactive”.

On to `C[C@]12Cc3cn[nH]c3C[C@@H]1CC[C@@H]1[C@@H]2CC[C@@]2(C)[C@H]1CC[C@]2(C)O`, for which the Potency result is “inactive”.

In the case of `c1ccc(CN2CCNCC2)cc1`, the Potency result is “inactive”.
